A selection: hits, their analogues and other compounds. The true share with any hit is near 4.6%.
USP2a inh – qHTS Assay for Inhibitors of Ubiquitin-specific Protease USP2a. hit rate 0.1% among 60,000. Ubiquitin carboxyl-terminal hydrolase 2 (Homo sapiens), O75604. Potency, µM (doses to about 38.3 µM), without a hit: at the top dose activity change, negative = inhibition, hits mostly inhibitors. AID 927, 2007. USP2a enzymatic assay, qHTS inhibition; also: nearly all actives have a fitted effect of over 60% in size
Target sequence (O75604 whole entry, looked up): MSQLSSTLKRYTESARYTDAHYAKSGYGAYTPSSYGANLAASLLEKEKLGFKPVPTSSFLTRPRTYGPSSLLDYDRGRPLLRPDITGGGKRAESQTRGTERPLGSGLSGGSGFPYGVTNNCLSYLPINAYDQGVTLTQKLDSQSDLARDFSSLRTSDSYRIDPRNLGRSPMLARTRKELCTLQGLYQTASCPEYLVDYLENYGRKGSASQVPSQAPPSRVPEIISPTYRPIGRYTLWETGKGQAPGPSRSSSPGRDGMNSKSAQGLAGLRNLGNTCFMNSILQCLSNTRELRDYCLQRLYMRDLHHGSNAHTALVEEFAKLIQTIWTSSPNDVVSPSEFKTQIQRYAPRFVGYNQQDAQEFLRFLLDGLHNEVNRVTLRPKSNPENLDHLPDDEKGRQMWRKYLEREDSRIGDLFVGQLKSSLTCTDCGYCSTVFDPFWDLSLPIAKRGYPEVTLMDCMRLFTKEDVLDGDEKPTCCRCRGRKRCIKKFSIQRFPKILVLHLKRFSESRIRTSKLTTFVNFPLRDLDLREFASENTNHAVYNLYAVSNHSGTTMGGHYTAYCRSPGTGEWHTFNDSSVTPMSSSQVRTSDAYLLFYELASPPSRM
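USP2 core (20 nM final) was preincubated with compound for 30 min at RT in 20 mM Tris-HCl pH 8.0, 2 mM CaCl2, 2 mM beta-mercaptoethanol; Ub-PLA2 (20 nM) plus NBD C6-HPC (20 uM) then added, fluorescence read after 2.5 h.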
GBA mod – Glucocerebrosidase; Lysosomal acid glucosylceramidase (Homo sapiens), P04062; purified enzyme, resorufin glucoside fluorescence (screen aimed at inhibitors), 20 min; Potency, µM; hit rate 1.1% among 48,000; in the data active = potency below about 15 µM; inconclusive = mostly about 16 µM to 33 µM;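 also: the screen sought inhibitors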
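Wild-type enzyme at 0.2 nM final in 50mM citric acid/KH2PO4, 10mM sodium taurocholate, 0.01% tween-20, pH 5.9, with resorufin beta-D-glucopyranoside at 30 uM final. Compounds titrated, 20 min at RT, red fluorescence read; AC50 from titration.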
ALOX15 inhib – qHTS Assay for Inhibitors of 15-hLO (15-human lipoxygenase); Potency, µM (highest dose often 57.1 µM), without a hit: at the highest dose activity change, negative = inhibition, most hits filed as inhibitors; hit rate 1.4% among 74,000; Polyunsaturated fatty acid lipoxygenase ALOX15 (Homo sapiens), P16050; purified 15hLO-1, xylenol orange hydroperoxide absorbance; also: % is scaled to controls: 0 for no effect and ±100 for the full control effect; nearly all actives have a fitted effect of over 55% in size
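Purified human 15hLO-1 (40 nM final) in 25 mM Hepes pH 7.5, 0.01% Triton X-100 was preincubated with compound 15 min at room temperature, then reacted 6 min with 50 uM arachidonic acid; hydroperoxide detected by Fe-XO, 573/405 nm absorbance ratio.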
Tau filament bind – qHTS Assay for Tau Filament Binding | AID 596, 2007 | Potency, µM (series often up to 57.1 µM), without a hit: at the highest dose activity change, negative = inhibition | Microtubule-associated protein tau (Homo sapiens), P10636 | recombinant tau filaments, thioflavin S fluorescence, 15 h; filaments grown with octadecylsulfate alongside compound | hit rate 2% among 71,000;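 also: % is scaled to controls: 0 for no effect and ±100 for the full control effect; actives lower thioflavin S fluorescence by blocking filaments or displacing dye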
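Assay mix: 1 uM His-tagged tau, 30 uM sodium octadecylsulfate, thioflavine S dye in HEPES/NaCl/DTT buffer. Compound is added prior to the inducer. Fluorescence after 15 h at 37 C.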
PK Bst – Pyruvate Kinase. Potency, µM. purified pyruvate kinase, luminescence ATP production; ribose 5-phosphate activator present at AC10. AID 361, 2006. hit rate 1.2% among 51,000; in the data active = potency below about 11 µM; inconclusive = mostly about 12 µM to 25 µM;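 the screen sought inhibitors and activators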;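 also: scaled between full activation by ribose 5 phosphate and full inhibition by luteolin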
Hsp90 Hop PPI – qHTS Assay for Disrupters of an Hsp90 Co-Chaperone Interaction | Hsp90 C-terminal peptide / TPR2A (Hop) interaction, human | AlphaScreen TPR2A-His6 binding biotin-Hsp90 C-terminal peptide | Potency, µM (highest dose often 57 µM), for inactives: top-dose activity change, negative = inhibition | hit rate 0.44% among 71,000; active = well fitted curve in either direction with a large enough effect; inconclusive = small, poorly fitted or top-dose-only effect, or another doubt; also: % is scaled to controls: 0 for no effect and ±100 for the full control effect
Starred values were filed as active, the others as inactive; ! = not active in a repeat; [ ] = remark or other dose. Unless noted, calls follow the shape of the dose curve; as a rule, active = well fitted curve in the direction sought with a large enough effect; inconclusive = small, poorly fitted or top-dose-only effect, or another doubt; inactive = no such curve, though single readings can be large; an effect the other way counts as inactive or inconclusive. Potency is read from the fitted curve at half-maximal effect.

O=C(Nc1ccc2c(c1)OCCO2)C1CCCN1S(=O)(=O)c1ccc(Cl)cc1 (stereo unspecified) was read as USP2a inh 9.3%, GBA mod >76.9, ALOX15 inhib 2.3%, Tau filament bind -1.3%, PK Bst 11* and Hsp90 Hop PPI -1.6%.
For CN(CC(=O)NC1CCCCCCC1)S(=O)(=O)c1cccc2cccnc12 the results were ALOX15 inhib -4.3%, Tau filament bind -7.4% and Hsp90 Hop PPI -1.8%[2.3 µM].
CCSc1nnc(-c2ccc(Cl)cc2Cl)o1 was read as USP2a inh -0.1%[7.66 µM], ALOX15 inhib 3.16µM*, Tau filament bind 2.5%[11.4 µM] and Hsp90 Hop PPI 23.6%[11 µM].
For COc1ccc(CNc2ccnc(-c3c(C)noc3C)n2)c(OC)c1 the results were USP2a inh 60.5%, ALOX15 inhib 25.1µM*, Tau filament bind -10.1% and Hsp90 Hop PPI 2.8%.
Screening CC(C)c1ccc(N2C(=O)[C@@H]3Cc4ccccc4CN3C2=O)cc1 returned USP2a inh 0.6%, GBA mod >76.9, ALOX15 inhib 5.4%, Tau filament bind 28.4%, PK Bst >57 and Hsp90 Hop PPI 0.7%.
Screening COC(=O)C1=C(C)NC(C)=C(C(=O)OCCSc2ccccc2)[C@@H]1C returned ALOX15 inhib -10.8%[25.6 µM], Tau filament bind inconclusive and Hsp90 Hop PPI 39.8µM*.
COc1cc(C2c3c(oc4ccccc4c3=O)C(=O)N2c2ccc(C)cn2)ccc1O (stereo unspecified) was read as ALOX15 inhib -5.9%, Tau filament bind 12.6µM* and Hsp90 Hop PPI -9.6%.
Screening CC(=O)N[C@@H](CC(C)C)C(=O)O returned USP2a inh -5.7%[17.1 µM], ALOX15 inhib 1.7%[25.6 µM], Tau filament bind -0.8%[25.6 µM] and Hsp90 Hop PPI -1.0%[26 µM].
For CC(NC(=O)CSc1n[nH]c(=O)n1C1CC1)C12CC3CC(CC(C3)C1)C2 (stereo unspecified) the results were USP2a inh 0.1%, GBA mod >76.9, ALOX15 inhib 3.9%, Tau filament bind -2.1%, PK Bst >57 and Hsp90 Hop PPI -13.8%.
`CC1(C)CC(=O)c2cn3c(nc2C1)nc1ccccc13` gave USP2a inh -3.5%, GBA mod >76.9, ALOX15 inhib -1.5%, Tau filament bind 12.2%, PK Bst >57 and Hsp90 Hop PPI -5.5%.
`COc1ccc(Cn2c(O)cc(=O)[nH]c2=O)cc1` gave PK Bst >25.6.
Screening O=c1c(-c2cc(F)cc(F)c2)nc2cncnc2n1Cc1ccccc1 returned USP2a inh 45.3%, ALOX15 inhib 10.9%, Tau filament bind 31.6µM* and Hsp90 Hop PPI -4.6%.
Screening N#CC1=C2SCN(Cc3ccco3)CN2C(=O)CC1c1cccc2ccccc12 (stereo unspecified) returned USP2a inh 45.2%, GBA mod inconclusive, ALOX15 inhib 7.94µM*, Tau filament bind inconclusive, PK Bst inactive and Hsp90 Hop PPI -4.1%.
Screening O=C1CC(/C=C/c2ccco2)=Nc2ccccc2N1 returned USP2a inh 0.3%, GBA mod >76.9, ALOX15 inhib 5.01µM*, Tau filament bind 259.9% and Hsp90 Hop PPI inconclusive.
For Cc1ccc(-n2ncc3c2ncn2c(-c4ccncc4)nnc32)cc1 the results were USP2a inh 1.8%, GBA mod >76.9, ALOX15 inhib 7.7%, Tau filament bind -18.9%, PK Bst >57 and Hsp90 Hop PPI -3.1%.
Screening O=C(Nc1nccs1)c1c(O)c2cccc3c2n(c1=O)CCC3 returned USP2a inh -5.4%, GBA mod >76.9, ALOX15 inhib -2.2%, Tau filament bind 12.5%, PK Bst >57 and Hsp90 Hop PPI -0.1%.
COc1ccc(OC)c(S(=O)(=O)Nc2ccc(O)c3ccccc23)c1 was read as USP2a inh 12.8%, GBA mod >76.9, ALOX15 inhib 25.1µM*, Tau filament bind 25.1µM*, PK Bst >57 and Hsp90 Hop PPI -11.5%.
CC(=O)c1cccc(NC(=O)CN(c2ccc(C)cc2)S(=O)(=O)c2cccc3nonc23)c1 was read as USP2a inh 39.5%, GBA mod >15.4, ALOX15 inhib -6.0%, Tau filament bind 3.98µM*, PK Bst >57 and Hsp90 Hop PPI -11.0%.
`O=c1c2c([nH]c3ccc(Br)cc13)CCCC2` gave USP2a inh -5.7%, GBA mod inactive, ALOX15 inhib -5.6%, Tau filament bind 11.8% and Hsp90 Hop PPI -4.0%.
Screening Cc1ccc(Cl)cc1N1CCN(C(=O)CCC(=O)O)CC1 returned USP2a inh -5.3%, GBA mod >76.9, ALOX15 inhib 6.6%, Tau filament bind -2.8%, PK Bst >57 and Hsp90 Hop PPI 2.8%.
`Cc1ccccc1C=O` gave ALOX15 inhib -3.2%, Tau filament bind -2.8% and Hsp90 Hop PPI -2.0%.
Screening CCCn1c(-c2ccc(OC)cc2)nc2nc3ccccc3nc21 returned USP2a inh 12.7%, GBA mod >76.9, ALOX15 inhib 1.3%, Tau filament bind -25.2%, PK Bst >57 and Hsp90 Hop PPI -0.1%.
CC(=Nc1ccc2c(c1)nc(CO)n2C)C1=C(O)CC(C)(C)CC1=O was read as USP2a inh -0.8%, GBA mod inactive, ALOX15 inhib 4.1%, Tau filament bind -2.8%, PK Bst >57 and Hsp90 Hop PPI -9.3%.
Cc1c2ccccc2c(CSC(=N)N)c2ccccc12 was read as ALOX15 inhib -0.5%[11.4 µM], Tau filament bind -8.0%[11.4 µM] and Hsp90 Hop PPI 13.6%[11 µM].
`Cc1ccc(N2C(=O)c3oc4ccccc4c(=O)c3C2c2cccc(O)c2)nc1` (stereo unspecified) gave ALOX15 inhib inconclusive, Tau filament bind 25.1µM* and Hsp90 Hop PPI -10.4%.
Screening COc1ccc(Br)cc1S(=O)(=O)N(CC(=O)N1CCOCC1)c1ccccc1 returned ALOX15 inhib -1.1%.
COc1ccccc1NS(=O)(=O)c1cccc2cccnc12 was read as ALOX15 inhib -0.2%, Tau filament bind -20.4% and Hsp90 Hop PPI 2.1%.

Source: PubChem BioAssay (National Center for Advancing Translational Sciences (NCATS))
